Results: PubChem BioAssay (Tox21)
Results filed as inconclusive are left out. Unmarked numbers belong to inactive results. Active and inactive are the calls of the source. Calls come from the whole dose curve; as a rule, active = well fitted cell-killing curve with a large enough effect in the repeat runs (not every such curve was filed as active); inconclusive = weak or mixed curves, or effect the other way; inactive = no such curve, though single readings can be large or run the other way.

Assay: qHTS assay to identify small molecule antagonists of the farnesoid-X-receptor (FXR) signaling pathway - cell viability counter screen (AID 743221); note: nearly all actives have a fitted effect of over 50% in size
Conditions: FXR-bla HEK293T viability, CellTiter-Glo luminescence, 16 h; series mostly up to 62.6 µM; activity change, negative = cytotoxicity: at the top concentration
Text: National Center for Advancing Translational Sciences [NCATS]
NIH Chemical Genomics Center [NCGC]
U.S. Environmental Protection Agency [EPA]
National Institutes of Environmental Health Sciences [NIEHS]
National Toxicology Program [NTP]
U.S. Food and Drug Administration [FDA]
The farnesoid-X-receptor (FXR), a nuclear hormone receptor, is highly expressed in liver, intestine, kidney and adrenal cortex. Natural ligands of FXR are the bile acids (Cholic acid, Chenodeoxy cholic acid etc). FXR is an important regulator of diverse metabolic pathways, including the bile acid homeostasis, lipid and glucose metabolisms. FXR regulates the expression of target genes by binding either as a monomer or as a heterodimer with the retinoid X receptor (RXR). Numerous studies have reported that FXR exerts protective function during cholestasis, diabetes, liver regeneration, and cancer. To identify compounds that inhibit FXR signaling, GeneBLAzer FXR-UAS-bla HEK 293T cell line (Invitrogen, Carlsbad, CA) containing a beta-lactamase reporter gene under the control of a UAS response element was used to screen the Tox21 10K compound library. The cytotoxicity of the Tox21 compound library against the FXR-bla cell line was tested in parallel by measuring the cell viability using CellTiter-Glo assay in the same wells.
Tox21 Assay Protocol Summary:
FXR-bla cells were dispensed at 5000 cells/5uL/well in 1536-well black wall/clear bottom plates using a Multidrop Combi (Thermo Fisher Scientific, Waltham, MA) dispenser. After the assay plates were incubated at 37 C and 5% CO2 for 5 h, 23 nL of compounds dissolved in DMSO, positive controls or DMSO only was transferred to the assay plate by a Pintool station (Kalypsys, San Diego, CA), followed by addition of 1 uL Chenodeoxycholic acid (50 uM, final concentration in the wells). The assay plates were incubated at 37C for 16 h. After 1 uL of LiveBLAzerTM B/G FRET substrate was added using a Bioraptr Flying Reagent Dispenser (FRD) workstation (Beckman Coulter, Indianapolis, IN), the plates were incubated at room temperature for 2 h, and fluorescence intensity was measured by an Envision plate reader (PerkinElmer, Shelton, CT). For cell viability readout that measures cytotoxicity, 4uL/well of CellTiter-Glo reagent was added into the assay plates using a Bioraptr FRD. After 30 min incubation at room temperature, the luminescence intensity in the plates was measured using a ViewLux plate reader (PerkinElmer).
% is set by controls: 0 for no effect and ±100 for the full control effect; potency is the fitted concentration of half-maximal effect.

SMILES	Potency	activity change, negative = cytotoxicity
CN1CCC(Nc2ncc3ncnc(Nc4ccc(F)c(Cl)c4)c3n2)CC1	29.8 µM (active)	–
Cn1cc(C(=O)[C@@H]2CCc3nc[nH]c3C2)c2ccccc21	–	-0.222%
CCC(N)(CO)CO	–	-0.758% [at 81.1 µM]
Cc1nc(-c2ccc3c(c2)CCN(CCC2CCC(NC(=O)/C=C/c4ccc(F)cc4)CC2)CC3)no1 (stereo not given)	–	-3.78% [at 29.1 µM]
CCOC(=O)O[C@H](C)OC(=O)c1ccc2c(c1)cc(C(=O)NC1CCN(C(C)C)CC1)n2Cc1cc(-c2ccc(Cl)s2)on1	45.8 µM (active)	–
Nc1ccccc1O	–	6.87%
CCCCN(CCCC)C(=O)N(CCCC)CCCC	–	9.6%
N=C1C=CC(=C(c2ccc(N)cc2)c2ccc(N)cc2)C=C1	–	-20.1%
OC1(c2ccc(Cl)c(C(F)(F)F)c2)CCN(CCCC(c2ccc(F)cc2)c2ccc(F)cc2)CC1	26.6 µM (active)	–
Oc1ccc(Cl)cc1Sc1cc(Cl)ccc1O	48.9 µM (active)	–
CN(C)c1ccc(C2(c3ccc(N(C)C)cc3)OC(=O)c3cc(N(C)C)ccc32)cc1	–	0.0382%
CCCCC(CC)COP(=O)(O)OCC(CC)CCCC (stereo not given)	–	-25.5%
CC(=O)SC[C@@H](Cc1ccccc1)C(=O)NCC(=O)OCc1ccccc1	–	-2.06%
CCCCCCCCCCCCCCCC(=O)OC[C@H](O)[C@H]1OC(=O)C(O)=C1O	–	-28.5%
Cc1cc(O)c(Cl)c(C)c1Cl	49 µM (active)	–
CCC(C)(C)C1CCCCC1OC(C)=O (stereo not given)	–	-0.889%
CC(C)(C)C(=O)OCOC(=O)C1N2C(=O)CC2S(=O)(=O)C1(C)C (stereo not given)	–	-7.39%
CNCc1cc(F)ccc1Oc1ccc(Cl)c(Cl)c1	–	-16.4%
[Cl][Bi]([Cl])([c]1ccccc1)([c]1ccccc1)[c]1ccccc1	10.9 µM (active)	–
C=CC(=O)OCC(CO)(COCC(COC(=O)C=C)(COC(=O)C=C)COC(=O)C=C)COC(=O)C=C	9.65 µM (active)	–

SMILES	Potency	activity change, negative = cytotoxicity
Oc1cccc2cc3cccc(O)c3c(O)c12	–	-17.5% [at 81.1 µM]
Cc1c(C)c2c(c(C)c1OC(=O)CCC(=O)O)CC[C@@](C)(CCC[C@H](C)CCC[C@H](C)CCCC(C)C)O2	–	0.394% [at 81.1 µM]
CCCCCCCCCCCCc1ccc(O)cc1	43.6 µM (active)	–
CN(C)c1ccc(SC#N)cc1	–	-9.83%
CCCCN1CCCC[C@H]1C(=O)Nc1c(C)cccc1C	–	-12.9%
CCCCCCCCCCCC(=O)NCCCN(C)C	49 µM (active)	–
Cc1cc2c(cc1C(F)(F)F)N(C(=O)Nc1ccc(Oc3cccnc3C)nc1)CC2	–	-21.3%
CN(C)[C@@H]1C(=O)C(C(N)=O)=C(O)[C@@]2(O)C(=O)C3=C(O)c4c(O)cccc4C[C@H]3C[C@@H]12	–	0.329%
C1CCCC1	–	-6.47%
O=C(O)c1c(Cl)cccc1Cl	–	7.91%
Cc1cccc(CN2CCN(C(c3ccccc3)c3ccc(Cl)cc3)CC2)c1 (stereo not given)	–	-4.74%
CCCCCCCC[P+](CCCCCCCC)(CCCCCCCC)CCCCCCCC	17.3 µM (active)	–
CC(C)=CCOc1ccc(/C=C/C(=O)c2ccc(OCC=C(C)C)cc2OCC(=O)O)cc1	21.1 µM (active)	–
CO[Si](CCCNc1ccccc1)(OC)OC	–	-0.717%
O=C(OCC(COC(=O)c1ccccc1)(COC(=O)c1ccccc1)COC(=O)c1ccccc1)c1ccccc1	–	4.9%
N=C1N=C(N)c2ccccc21	–	1.23%
O=C(O)c1cc(O)c2c(c1)C(=O)c1cccc(O)c1C2=O	–	3.12% [at 81.1 µM]
Cc1[nH]nc2c1N=C(c1ccccc1Cl)c1cc([N+](=O)[O-])ccc1N2	–	2.41%
Nc1c(Cl)cc(Cl)cc1Cl	–	7.03%
CCN(CC)CCCC(C)Nc1c2ccc(Cl)cc2nc2ccc(OC)cc12 (stereo not given)	26.6 µM (active)	–
